From PubChem BioAssay AID1159580 (chemical genetic matrix, 2015)
Values joined by “and” are separate entries in the source; they are usually repeats but may differ in a detail not shown here. Identical values can stand only once. The whole screen tested about 5,500 compounds, of which about 2,000 (36%) were called active. Not shown: some 18% with an inconclusive outcome. Cut-off read from the data, not from the text of the source: active = normalized growth mostly below about 0.91 (no sharp cut-off); inconclusive = no clear call, values can overlap the other calls; inactive = mostly above about 0.92. Some of the results follow.

Assay: chemical genetic growth profiling, strain panel (AID 1159580);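 note: tested at 20 µM; growth read once vehicle control cultures reached saturation at 30 °C; 1 = growth at the plate median or of vehicle wells; lower values mean less growth of the strain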
Conditions: S. cerevisiae deletion strains, growth OD

Measured: normalized growth

O=C(/C=C/c1ccc(O)c(O)c1)O[C@@H]1C[C@](O)(C(=O)O)C[C@@H](O)[C@H]1O
inactive: locus YAL021C, strain ccr4, stronger effect = lower value 1.05 | locus YAL026C, strain drs2, stronger effect = lower value 0.979 | locus YAL030W, strain snc1, stronger effect = lower value 0.983 | locus YBL061C, strain skt5, stronger effect = lower value 0.992 | locus YBR009C, strain hhf1, stronger effect = lower value 0.994 | locus YBR021W, strain FUR4, stronger effect = lower value 0.992 | locus YBR023C, strain chs3, stronger effect = lower value 1.03 | locus YBR171W, strain sec66, stronger effect = lower value 0.95 | locus YBR229C, strain ROT2, stronger effect = lower value 0.997 | locus YBR231C, strain swc5, stronger effect = lower value 0.956 | locus YBR279W, strain paf1, stronger effect = lower value 0.988 | locus YCL011C, strain gbp2, stronger effect = lower value 0.985 | locus YCL016C, strain dcc1, stronger effect = lower value 1.02 | locus YCL029C, strain bik1, stronger effect = lower value 1.02 | locus YCL061C, strain MRC1, stronger effect = lower value 1 | locus YCL069W, strain vba3, stronger effect = lower value 0.964 | locus YCR088W, strain abp1, stronger effect = lower value 0.968 | locus YDL005C, strain med2, stronger effect = lower value 0.966 | locus YDL035C, strain GPR1, stronger effect = lower value 0.984 | locus YDL040C, strain nat1, stronger effect = lower value 0.98 | locus YDL074C, strain BRE1, stronger effect = lower value 1.04 | locus YDL101C, strain DUN1, stronger effect = lower value 1.02 | locus YDL185W, strain tfp1, stronger effect = lower value 1.01 | locus YDL192W, strain arf1, stronger effect = lower value 1 | locus YDR001C, strain nth1, stronger effect = lower value 0.98 | locus YDR069C, strain doa4, stronger effect = lower value 0.97 | locus YDR101C, strain arx1, stronger effect = lower value 1.02 | locus YDR137W, strain rgp1, stronger effect = lower value 0.98 | locus YDR150W, strain NUM1, stronger effect = lower value 1.01 | locus YDR159W, strain sac3, stronger effect = lower value 0.915 | locus YDR162C, strain NBP2, stronger effect = lower value 1.01 | locus YDR195W, strain ref2 0.942 | locus YDR297W, strain sur2, stronger effect = lower value 0.99 | locus YDR318W, strain mcm21, stronger effect = lower value 1.01 | locus YDR334W, strain swr1, stronger effect = lower value 0.974 | locus YDR335W, strain msn5, stronger effect = lower value 0.973 | locus YDR388W, stronger effect = lower value 1.01 | locus YDR392W, strain spt3, stronger effect = lower value 0.997 | locus YDR502C, strain sam2, stronger effect = lower value 1.02 | locus YEL003W, strain gim4, stronger effect = lower value 0.976 | locus YEL037C, strain rad23, stronger effect = lower value 0.973 | locus YEL061C, strain CIN8 (second series), stronger effect = lower value 0.965 | locus YEL061C, strain CIN8, stronger effect = lower value 1.01 | locus YER015W, strain faa2, stronger effect = lower value 0.988 | locus YER016W, strain bim1, stronger effect = lower value 0.968 | locus YER110C, stronger effect = lower value 1.02 | locus YER111C, strain swi4, stronger effect = lower value 0.976 | locus YER155C, strain BEM2 (second series), stronger effect = lower value 0.993 | locus YER155C, strain BEM2, stronger effect = lower value 1.01 | locus YER167W, strain BCK2, stronger effect = lower value 1.01 | locus YFR010W, strain ubp6, stronger effect = lower value 0.972 | locus YGL078C, strain dbp3, stronger effect = lower value 1.01 | locus YGL086W, strain mad1, stronger effect = lower value 1.02 | locus YGL167C, strain pmr1, stronger effect = lower value 0.971 | locus YGL173C, strain kem1, stronger effect = lower value 0.959 | locus YGL227W, strain vid30, stronger effect = lower value 0.975 | locus YGL240W, strain doc1, stronger effect = lower value 0.962 | locus YGL248W, strain PDE1, stronger effect = lower value 1.01 | locus YGL253W, strain hxk2, stronger effect = lower value 0.949 | locus YGR078C, strain PAC10, stronger effect = lower value 1.03 | locus YGR135W, strain pre9, stronger effect = lower value 0.997 | locus YGR252W, strain gcn5, stronger effect = lower value 0.97 | locus YHR013C, strain ard1, stronger effect = lower value 0.997 | locus YHR027C, strain rpn1, stronger effect = lower value 0.985 | locus YHR030C, strain SLT2, stronger effect = lower value 1.01 | locus YHR079C, strain IRE1 (second series), stronger effect = lower value 1.01 | locus YHR079C, strain IRE1, stronger effect = lower value 1 | locus YHR094C, strain hxt1, stronger effect = lower value 1.02 | locus YHR129C, strain ARP1, stronger effect = lower value 1 | locus YHR142W, strain chs7, stronger effect = lower value 0.975 | locus YHR200W, strain rpn10, stronger effect = lower value 1.02 | locus YIL066C, strain RNR3, stronger effect = lower value 0.981 | locus YIL073C, strain SPO22, stronger effect = lower value 1.02 | locus YIL125W, strain kgd1, stronger effect = lower value 1.02 | locus YIR030C, strain dcg1, stronger effect = lower value 1.01 | locus YJL092W, strain hpr5, stronger effect = lower value 0.969 | locus YJL095W, strain BCK1 (second series), stronger effect = lower value 0.953 | locus YJL095W, strain BCK1, stronger effect = lower value 1.04 and 1.02 | locus YJL115W, strain asf1, stronger effect = lower value 0.992 | locus YJL129C, strain trk1, stronger effect = lower value 0.966 | locus YJL134W, strain LCB3, stronger effect = lower value 1.01 | locus YJL154C, strain vps35, stronger effect = lower value 0.976 | locus YJL164C, strain tpk1, stronger effect = lower value 1.01 | locus YJL166W, strain qcr8, stronger effect = lower value 0.974 | locus YJL168C, strain set2, stronger effect = lower value 1 | locus YJL187C, strain SWE1 (second series), stronger effect = lower value 1.03 | locus YJR043C, strain POL32, stronger effect = lower value 1.01 | locus YJR066W, strain TOR1, stronger effect = lower value 0.947 | locus YJR075W, strain HOC1, stronger effect = lower value 1.04
